Screening results: PubChem BioAssay, National Center for Advancing Translational Sciences (NCATS)
HepG2 tox: qHTS for Inhibitors of TGF-b: Cytotox Counterscreen; actives 0.76% (n = 410,000); HepG2 CAGA-GFP viability, ATP luminescence, 18 h; Potency, µM (top dose mostly 46.1 µM), for inactives: at the top dose activity change, negative = cytotoxicity, usual class: cytotoxic; also: potency is read from the fitted curve at half-maximal effect
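CellTiter-Glo luminescence gave cytotoxicity after 18 hours at 37 degrees C. The cells were HepG2 CAGA-GFP in 1% FBS DMEM, stimulated with 500 pg/mL TGF-beta after compound addition. %Activity was normalised to no-cell wells (complete cell-killing) and DMSO (no toxicity), and curves were fitted and classified.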
TDP1 cell CPT: qHTS for Inhibitors of human tyrosyl-DNA phosphodiesterase 1 (TDP1): qHTS in cells in presence of CPT | actives 12% (n = 420,000) | Potency, µM (titrated, usually from 46.2 µM), inactives show at the top dose activity change, negative = growth inhibition, hits mostly inhibitors | chicken DT40 Tdp1-/-;hTDP1 cells + 20 nM CPT, ATP luminescence, 48 h; also: potency is read from the fitted curve at half-maximal effect; % is scaled to controls: 0 for no effect and ±100 for the full control effect; nearly all actives have a fitted effect of over 55% in size
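Chicken DT40 Tdp1-/- cells complemented with human TDP1, 400 cells/well, exposed to compounds plus 20 nM camptothecin for at least 48 h at 37 C; viability read as ATP content by CellTiter-Glo luminescence.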
DT40 TDP1 no CPT: qHTS for Inhibitors of human tyrosyl-DNA phosphodiesterase 1 (TDP1): qHTS in cells in absence of CPT | DT40 Tdp1-/- hTDP1 cells, no CPT, ATP luminescence, 48 h | Potency, µM (top dose mostly 46.2 µM), for the others: at the highest dose activity change, negative = growth inhibition, hits mostly inhibitors | actives 15% (n = 420,000) | AID 686978, 2013; also: potency is read from the fitted curve at half-maximal effect; % is scaled to controls: 0 for no effect and ±100 for the full control effect; nearly all actives have a fitted effect of over 55% in size
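Chicken DT40 Tdp1-/- cells stably complemented with human TDP1 were seeded at 400 cells/well with DMSO in place of 20 nM camptothecin. After compound pinning, cells grew at least 48 hr at 37 °C; viability read by CellTiter-Glo luminescence.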
TDP1 inh: qHTS Assay for Inhibitors of Tyrosyl-DNA Phosphodiesterase (TDP1); Potency, µM (highest dose often 130 µM), for inactives: at the top dose activity change, negative = inhibition, actives largely listed as inhibitors; actives 0.28% (n = 350,000); recombinant TDP1, AlphaScreen DNA substrate cleavage; also: potency is read from the fitted curve at half-maximal effect; % is scaled to controls: 0 for no effect and ±100 for the full control effect; nearly all actives have a fitted effect of over 40% in size
Target sequence (Q9NUW8 whole entry, looked up): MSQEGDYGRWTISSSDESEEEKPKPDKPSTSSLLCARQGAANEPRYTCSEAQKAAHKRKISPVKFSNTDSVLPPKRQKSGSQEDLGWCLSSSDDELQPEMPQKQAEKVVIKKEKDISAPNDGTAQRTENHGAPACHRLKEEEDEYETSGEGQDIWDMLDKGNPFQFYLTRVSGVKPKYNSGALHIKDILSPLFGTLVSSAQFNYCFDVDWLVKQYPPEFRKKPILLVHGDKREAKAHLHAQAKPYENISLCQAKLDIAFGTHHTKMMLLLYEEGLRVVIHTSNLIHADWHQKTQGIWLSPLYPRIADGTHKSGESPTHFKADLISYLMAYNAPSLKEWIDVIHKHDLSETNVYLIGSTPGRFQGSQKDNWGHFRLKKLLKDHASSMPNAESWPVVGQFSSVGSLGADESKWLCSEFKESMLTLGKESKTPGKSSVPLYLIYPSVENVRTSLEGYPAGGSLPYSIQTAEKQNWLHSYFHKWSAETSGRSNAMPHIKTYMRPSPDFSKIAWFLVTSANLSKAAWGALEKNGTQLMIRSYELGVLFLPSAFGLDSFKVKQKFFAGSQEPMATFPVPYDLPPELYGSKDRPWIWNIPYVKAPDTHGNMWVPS
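AlphaScreen read-out: signal falls as enzyme removes the 3' tyrosine-FITC from a 5'-biotinylated DNA oligo (15 nM, 5 min, RT). Enzyme was E. coli-made recombinant Tdp1 at 1 nM, exposed to compound for 15 min beforehand; beads 10 ug/ml, 10 min.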
IL1B secr inh: qHTS for Inhibitors of Inflammasome Signaling: IL-1-beta AlphaLISA Primary Screen; actives 4.7% (n = 360,000); AID 743279, 2014; activity change, % at 57.5 µM; THP-1 LPS/ATP IL-1B secretion, AlphaLISA, 16 h; active compounds read low; in the data active = activity change below about -50%; inconclusive = mostly about -30% to -49%; also: % is scaled to controls: 0 for no effect and ±100 for the full control effect
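THP-1 cells pretreated 1 hr with compounds (up to 57.5 uM final), then stimulated with LPS (250 ng/mL final) plus ATP (1.25 mM final); secreted IL-1B measured by AlphaLISA after 16 hr, decreased signal indicating inhibition.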
TGFb inhibitor: qHTS for Inhibitors of TGF-b. HepG2 CAGA-GFP TGF-b/SMAD3 reporter, GFP fluorescence, 18 h; TGF-beta stimulated, 500 pg/mL final. Potency, µM (titrated, usually from 46.1 µM), without a hit: at the highest dose activity, negative = inhibition, usual class: inhibitors. actives 1.2% (n = 410,000); also: potency is read from the fitted curve at half-maximal effect; % is scaled to controls: 0 for no effect and ±100 for the full control effect; nearly all actives have a fitted effect of over 65% in size
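HEPG2 CAGA-GFP, 1000 cells/well; 2 h settle, 37 C; cpd via pin tool; TGF-b 500 pg/mL final; 18 h, 37 C; GFP imaging ex488/em500-530; %Activity normalised to -TGF-b and +DMSO controls; CRC fit, curve class.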
An asterisk follows results filed as active; ? = inconclusive; / = no result given; ! = not active in a repeat; [ ] = another dose, or the depositor's remark. In the library only some 18% were active in any assay of this set; here they are far more common. Unless noted, calls follow the shape of the dose curve; as a rule, active = well fitted curve in the direction sought with a large enough effect; inconclusive = small, poorly fitted or top-dose-only effect, or another doubt; inactive = no such curve, though single readings can be large; an effect the other way counts as inactive or inconclusive.

SMILES | HepG2 tox | TDP1 cell CPT | DT40 TDP1 no CPT | TDP1 inh | IL1B secr inh | TGFb inhibitor
O=C(C1CCN(S(=O)(=O)c2cccc3nsnc23)CC1)N1CCc2ccccc2C1 | -16.9% | ? | ? | 4.1% | -62.9* | 7.4%
O=C(N/N=C/C(Br)=C/c1ccccc1)c1cnccn1 | -22.4% | 1.64µM* | 2.31µM* | 8.2% | -98.9* | -24.1%
COc1ccc(-c2noc(CN3CCN(c4cccc(Cl)c4)CC3)n2)cc1 | -18.6% | ? | ? | 1.3% | / | ?
CCN(CC)CCCNc1oc(-c2cccc(Cl)c2)nc1C#N | -32.0% | ? | 23.1µM* | 0.0% | -8.6 | 39.9%
CCOc1cc(-c2noc(CCCC(N)=O)n2)cc(Br)c1OC | -2.7% | -26.7% | -24.9% | 2.0% | 47.3 | 11.7%
CCn1cnc2cc(NCc3ccc(N(C)C)cc3)ccc21 | 7.08µM*! | 14.6µM* | 18.4µM* | 10.5% | ? | 10µM*
COc1ccc(-c2n[nH]c(C)c2-c2cnn(-c3ccccc3)c2)c(O)c1C | -103.5% | -15.2% | ? | 3.9% | -17.9 | 12.6µM*
C[C@@H]1CC[C@]2(C(=O)O)CC[C@]3(C)C(=CCC4[C@@]5(C)C[C@@H](O)[C@H](O)[C@@](C)(CO)C5[C@H](O)C[C@]43C)C2[C@H]1C (some centres not stated) | / | / | / | 6.1% | / | /
CCN1C(=NCc2ccco2)N[C@@H](c2cccc(C(F)(F)F)c2)C(C(=O)OC)=C1C | -9.6% | 16.4µM* | ? | 2.1% | 0.0 | -7.4%
Cc1[nH]c2ccccc2c1N=Nc1ccc(F)cc1 | -1.4% | ? | ? | 10.3% | ? | ?
CCOC(=O)c1c(C)[nH]c(C(=O)COC(=O)c2[nH]c(C)c(C(C)=O)c2C)c1C | -2.8% | 4.61µM* | 5.17µM* | 2.3% | 24.8 | -10.6%
Cc1cc(C)nc(N2CCCC(C(=O)NCc3ccccc3)C2)n1 (configuration not stated) | -1.1% | -0.4% | -7.4% | 6.6% | 22.3 | 7.7%
COc1ccc(C)cc1NC(=O)CSc1ccc(-c2sc(C)nc2C)nn1 | 3.2% | 13µM* | ? | 0.5% | ? | 0.0%
NCCNC(=O)c1c(NC(=O)c2ccccc2)sc2c1CCCC2 | -7.3% | ? | ? | / | -91.8* | 1.4%
Cc1c(C)n(C)c2ccc(C(=O)NCCCN3CCCCC3C)cc12 (configuration not stated) | -19.5% | -19.2% | 16.0% | 4.7% | ? | -1.0%
COc1ccc(C(=O)N(Cc2ccco2)Cc2ccc(C)o2)cc1 | -24.5% | 20.6µM* | 20.6µM* | 9.3% | / | 0.0%
Cc1ccc(-c2onc3ccc(C(=O)/C=C/N(C)C)cc23)cc1 | -22.5% | ? | ? | / | -25.4 | 0.0%
CCc1cccc(NC(=O)CCCn2nc(C)c3c(C)n(-c4ccccc4)nc3c2=O)c1 | 0.0% | ? | -20.4% | 0.0% | -22.6 | ?
CC(C)CCNC(=O)CCC(=O)NNc1nc2ccccc2c2nc(-c3ccccc3)nn12 | -32.2% | 20.6µM* | 20.6µM* | 9.2% | -1.9 | -27.3%
CCOC(=O)c1c(C)n(C)c2cc(Br)c(C)cc12 | 0.6% | -6.7% | -12.5% | -3.4% | 0.0 | 1.1%
CCn1ncc(Cl)c1C(=O)NC(=S)Nc1c(C)cc(C)cc1[N+](=O)[O-] | -7.7% | ? | 23.1µM* | 2.6% | -19.6 | -25.9%
Cc1ccccc1NP1(=O)OCCCN1Cc1ccccc1Cl (configuration not stated) | 1.2% | -29.4% | ? | / | 20.9 | ?
O=C(OCn1nnc2ccccc2c1=O)c1ccc(F)c(S(=O)(=O)N2CCOCC2)c1 | -12.4% | 0.4% | -18.5% | / | 4.7 | -9.4%
O=[N+]([O-])c1cccc(COc2cccc(CO)c2)c1 | 1.4% | -2.5% | -3.2% | / | -12.6 | -1.6%
CC(=O)OCc1ccc(C2=CC(=O)CC(C)(C)C2=O)cc1 | -42.2% | 14.9% | -17.2% | / | 4.3 | -20.9%
SMILES | HepG2 tox | TDP1 cell CPT | DT40 TDP1 no CPT | TDP1 inh | IL1B secr inh | TGFb inhibitor
CCOC(=O)Cn1nnnc1CN(Cc1ccc(OC)cc1)Cc1cc2cc(CC)ccc2[nH]c1=O | -52.3% | 14.6µM* | ? | 2.5% | -89.2* | ?
Cc1c(Cl)c([N+](=O)[O-])nn1CCCC(=O)Nc1cccc(Cl)c1Cl | 3.3% | ? | ? | 5.3% | -15.6 | 0.0%
O=C1CN(C(=O)c2ccc(S(=O)(=O)N3CCCCC3)cc2)C(c2ccc(F)cc2)c2cc(Cl)ccc2N1 (configuration not stated) | -1.0% | ? | ? | 5.9% | / | -1.2%
CCn1c(=O)c(CCC(=O)NCC2CCCO2)c(C)c2c(C)nn(-c3ccccc3)c21 (configuration not stated) | -13.4% | 16.4µM* | ? | 3.6% | -28.4 | -6.7%
c1ccc(CCc2nnc3n2CCN(Cc2ccc4ccccc4n2)CC3)cc1 | / | ? | -29.5% | / | / | /
O=C(CCN1CCC2CCC(C2)C1)c1ccc(F)cc1 (configuration not stated) | 6.0% | 3.26µM* | 2.91µM* | / | -19.2 | -7.9%
O=C(CSc1ncnc2scc(-c3ccccc3)c12)N1CCN(c2ccccc2F)CC1 | -18.0% | ? | 18.4µM* | 3.5% | -0.7 | ?
CCOC(=O)C1CCCN(C(=O)c2cc(-c3ccc(F)cc3)nc3ccccc23)C1 (configuration not stated) | -13.9% | ? | 14.6µM* | 4.8% | -13.6 | -20.1%
Cc1cc(C)cc(N2CN=c3s/c(=C\c4ccco4)c(=O)n3C2)c1 | -11.9% | -14.8% | -18.2% | -8.9% | -6.8 | -3.4%
COc1ccc(Nc2oc(-c3ccc(OC)cc3)nc2C#N)cc1 | -28.7% | 6.2% | -28.3% | / | -4.0 | ?
CC(=O)c1c(C)[nH]c(C(=O)OCC(=O)N2CCN(c3ccccc3)CC2)c1C | 17.3% | -19.6% | 3.3% | / | 20.6 | 16.5%
C=CCC[C@H](Cc1ccc(F)cc1)C(=O)OC[C@H](Cc1c[nH]c2ccccc12)NC(=O)[C@@H](CC=C)CC(=O)NCCO | -48.2% | ? | ? | 3.2% | -11.9 | ?
COc1ccc(/C(C)=N/NC(=O)CNC(=O)CCc2ccccc2)c(OC)c1 | 0.7% | ? | 18.4µM* | 0.0% | 27.8 | -12.4%
